In PubChem BioAssay (NCATS):
Unmarked numbers belong to inactive results. Inconclusive results are not listed. Calls of active or inactive are those of the source. Unless noted, the call rests on the fitted dose curve; in most records, active means well fitted curve in the direction sought with a large enough effect; inconclusive means small, poorly fitted or top-dose-only effect, or another doubt; inactive means no such curve, though single readings can be large; an effect the other way counts as inactive or inconclusive.

What was measured:
[1] = AP1 Signaling Pathway (AID 357; active means well fitted curve in either direction with a large enough effect, not every such curve was filed as active;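 further: ME-180 reporter cells stimulated with EGF at its EC50 level; on the % scale 0 is the no-effect control and ±100 the full control effect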); settings: ME-180 AP-1-bla reporter, EGF-induced, beta-lactamase ratio, 5 h; at 7.69 µM (top of the series) unless noted
Outline: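 Titration-series screen for positive or negative modulators of EC50 EGF-induced signaling in ME-180 cells carrying an AP-1-driven beta-lactamase reporter. After 5 hours at 37 degrees Celsius, CCF4 460nm/530nm emission ratio gave %Activity; AC50 values derived.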

[2] = target: Cytochrome P450 1A2 (Homo sapiens) (UniProt P05177); test: p450-cyp1a2 (AID 410; calls by dose curve; further: potency means the concentration at half of the fitted maximal effect); settings: recombinant CYP1A2, luciferin-ME demethylation, luminescence; series mostly up to 57 µM
Outline: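 Luminescent demethylation readout: Luciferin-ME (100uM, equal to Km) turned over by 20nM CYP1A2 for 60 min at room temperature after NADPH regeneration addition, following 10 min compound preincubation. Normalization used 57 uM furafylline as full inhibition.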

[3] = NFAT Signaling Pathway (AID 444; active means well fitted curve in either direction with a large enough effect, not every such curve was filed as active;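 further: carbachol stimulus at about its EC50 of 1 µM final; on the % scale 0 is the no-effect control and ±100 the full control effect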); settings: Jurkat NFAT-bla M1, carbachol, beta-lactamase ratio, 5 h; at 7.69 µM (top of the series) unless noted
Outline: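 Jurkat cells with NFAT-driven β-lactamase reporter and co-expressed M1 receptor, stimulated with carbachol (final 1 uM, ~EC50), compound titration, 5 h at 37 °C. CCF4 loaded 1 h at RT; 460/530 nm ratio gave %activity and AC50.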

[4] = Stat Signaling Pathway (AID 446; active means well fitted curve in either direction with a large enough effect, not every such curve was filed as active;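 further: ME-180 cervical cancer cells given 40 pM IL-6 alongside compound; SIE-controlled beta-lactamase reporter measured as 460/530 nm FRET emission ratio; on the % scale 0 is the no-effect control and ±100 the full control effect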); settings: ME-180 SIE beta-lactamase reporter, IL-6 stimulated, 5 h; at 7.69 µM (top of the series) unless noted
Outline: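 FRET read-out (405 nm excitation, 460/530 nm emission) of a beta-lactamase reporter under a STAT-inducible element in ME-180 cervical carcinoma cells. Cells with compound receive 40 pM IL-6 for 5 h. Values are normalised to AC90 stimulation and AC90 JAK-inhibitor controls.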

[5] = target: Glucocorticoid receptor (Homo sapiens) (UniProt P04150); test: GR-GFP Redistribution (AID 450;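 active means compounds whose dose series gives a full or clear partial fitted curve of increased nuclear translocation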; further: potency means the concentration at half of the fitted maximal effect); settings: U2OS GR-GFP nuclear translocation, laser cytometry, 2 h
[6] = target: Glucocorticoid receptor (Homo sapiens) (UniProt P04150); test: GR-EFC Redistribution (AID 451; calls by dose curve; further: potency means the concentration at half of the fitted maximal effect); settings: CHO-K1 GR-EFC translocation, beta-gal luminescence, 2 h
Outline: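 CHO-K1 cells expressing nuclear EA and GR-ED fragments of b-gal; compounds titrated up to 46 uM final, 2 h at 37 C. GR nuclear translocation read as complemented b-gal luminescence after 1 h RT detection.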

[7] = target: Mitogen-activated protein kinase 10 (Mus musculus) (UniProt Q61831); test: JNK3 AlphaScreen Assay (AID 530; active means well fitted curve in either direction with a large enough effect, not every such curve was filed as active;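 further: kinase came from lysate of stimulated human HepG2 cells; signal reports phosphorylation of biotinylated GST-cJun 1-79 at Ser73 with 10 µM ATP; on the % scale 0 is the no-effect control and ±100 the full control effect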); settings: JNK3 lysate, c-Jun phosphorylation; series mostly up to 57.1 µM
Outline: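 Activity was read by AlphaScreen after JNK3-containing HepG2 lysate (cytokine pre-activated) phosphorylated biotinylated GST-cJun with 10 uM ATP at room temperature. Phospho-Ser73 cJun antibody with Protein-A acceptor beads provided detection.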

[8] = target: Dual specificity protein kinase CLK4 (Homo sapiens) (UniProt Q9HAZ1); test: qHTS Assay for Inhibitors of CDC-like Kinase 4 (Kinase-Glo Assay) (AID 1770); settings: recombinant Clk4, Kinase-Glo ATP depletion luminescence; series mostly up to 66.7 µM; further: nearly all actives have a fitted effect of over 65% in size; further: potency means the concentration at half of the fitted maximal effect
Outline: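 Recombinant human Clk4 (25 nM) phosphorylated RS repeat peptide (100 uM) with 1 uM ATP in Tris pH 7.5/MgCl2/EGTA/DTT/Triton buffer for 4.5 h at room temperature. Residual ATP was quantified by Kinase-Glo luciferase luminescence.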

[9] = target: Dual specificity protein kinase CLK4 (Homo sapiens) (UniProt Q9HAZ1); test: qHTS Assay for Inhibitors of CDC-like Kinase 4 (ADP-FP Assay) (AID 1795); settings: Transcreener ADP fluorescence polarization; series mostly up to 50 µM; further: nearly all actives have a fitted effect of over 60% in size; further: potency means the concentration at half of the fitted maximal effect
Outline: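 Recombinant human Clk4 (6.25 nM) phosphorylated RS repeat peptide (100 uM) with 1 uM ATP in Tris pH 7.5/MgCl2/EGTA/DTT/Triton buffer for one hour. ADP was quantified by Transcreener competitive fluorescence polarization against an ADP calibration curve.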

[10] = target: Ubiquitin carboxyl-terminal hydrolase 1 (Homo sapiens) (UniProt O94782); test: Inhibitors of USP1/UAF1: Pilot qHTS (AID 504865); settings: purified USP1/UAF1, Ub-rhodamine cleavage fluorescence; series mostly up to 54.9 µM; further: nearly all actives have a fitted effect of over 35% in size; further: potency means the concentration at half of the fitted maximal effect
Outline: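 USP1/UAF1 complex (1nM) preincubated with compound 15 min at room temperature, then Ub-Rho substrate (150nM final) added. Fluorescence read kinetically at 480/540 nm, 6 reads every 60 seconds. Buffer: 50mM HEPES pH 7.8, 0.5mM EDTA, 0.1 mg/ml BSA, 1mM TCEP, 0.01% Tween-20.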

[11] = Primary qHTS for small molecule stabilizers of the endoplasmic reticulum resident proteome: Secreted ER Calcium Modulated Protein (SERCaMP) assay (AID 1508630); settings: SH-SY5Y GLuc-SERCaMP (Gaussia luciferase released on ER calcium loss) secretion, thapsigargin, luminescence; series mostly up to 38.4 µM; further: on the % scale 0 is the no-effect control and ±100 the full control effect
Outline: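 The SH-SY5Y reporter protocol was run at 3 concentrations up to 38.3 uM (primary) or 11 concentrations (follow-up): 16 h compound, 100 nM thapsigargin for 4 h, then extracellular luciferase luminescence.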

[12] = target: Lysosomal acid glucosylceramidase (Homo sapiens) (UniProt P04062); test: Glucocerebrosidase-p2 (AID 348; in the data active means potency below about 10 µM; further: potency means the concentration at half of the fitted maximal effect); settings: purified GBA, blue fluorogenic substrate, 40 min
Outline: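 Normal human glucocerebrosidase (0.2 nM) with blue fluorogenic substrate (80 uM final) in citrate/phosphate pH 5.9 with 10mM sodium taurocholate, 0.01% tween-20; 40 min RT, NaOH/glycine stop; fluorescence Ex 365/Em 440; AC50 from a titration from 0.6 nM upwards.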

[13] = target: Cytochrome P450 3A4 (Homo sapiens) (UniProt P08684); test: qHTS Assay for Inhibitors and Substrates of Cytochrome P450 3A4 (AID 884); settings: recombinant CYP3A4, Luciferin-PPXE luminescence; series mostly up to 57.1 µM; further: potency means the concentration at half of the fitted maximal effect; nearly all actives have a fitted effect of over 50% in size
Outline: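 Luminescent readout of luciferin produced by CYP3A4 (20 nM) dealkylation of Luciferin-PPXE, 25 uM (its KM). NADPH-driven reaction ran 60 min at RT after 10 min compound preincubation; data scaled to 57 uM ketoconazole as 100% inhibition.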

[14] = target: Cytochrome P450 3A4 (Homo sapiens) (UniProt P08684); test: qHTS Assay for Activators of Cytochrome P450 3A4 (AID 885); settings: recombinant CYP3A4, Luciferin-PPXE luminescence, 60 min; series mostly up to 57.1 µM; further: nearly all actives have a fitted effect of over 65% in size
Outline: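 Luminescent readout of luciferin formed from 25 uM Luciferin-PPXE (KM level) by 20 nM CYP3A4 in 200 mM KPO4, with 60 min NADPH-driven reaction at room temperature after 10 min compound exposure. Ketoconazole (57 uM) defined 100% inhibition.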

[15] = target: Cytochrome P450 2C9 (Homo sapiens) (UniProt P11712); test: qHTS Assay for Inhibitors and Substrates of Cytochrome P450 2C9 (AID 883); settings: recombinant CYP2C9, luciferin-H luminescence, 60 min; series mostly up to 57.1 µM; further: potency means the concentration at half of the fitted maximal effect; nearly all actives have a fitted effect of over 60% in size
Outline: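 Human CYP2C9 (10nM) with Luciferin-H at 100uM (its KM) in 25mM KPO4; compound preincubated 10 min at 37C, then NADPH regeneration for 60 min at 37C. Luciferin read by luminescence after detection reagent; normalized to 57uM sulphaphenazole as full inhibition.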

[16] = target: Cytochrome P450 2C19 (Homo sapiens) (UniProt P33261); test: qHTS Assay for Inhibitors and Substrates of Cytochrome P450 2C19 (AID 899); settings: recombinant CYP2C19, luciferin-H EGE luminescence; series mostly up to 57.1 µM; further: potency means the concentration at half of the fitted maximal effect; nearly all actives have a fitted effect of over 60% in size
Outline: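 5 nM human CYP2C19 with 10uM Luciferin-H EGE (at KM) in 50mM KPO4, compound preincubated 10 min at 37C, then NADPH regeneration for 60 min at 37C. Luciferin read by luminescence after detection reagent; normalized to 57uM ketoconazole as full inhibition.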

[17] = target: 3',5'-cyclic-AMP phosphodiesterase 4B (Homo sapiens) (UniProt Q07343); test: qHTS Assay for Inhibitors of PDE-IV (AID 607; active means well fitted activation curve with a large enough effect in the main read-out, with a control signal flat, not every such curve was filed as active; further: % of control where 0% means no effect); settings: HEK293 ACTOne CNG channel cells, membrane potential fluorescence; series mostly up to 22.9 µM
Outline: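 Cell-based read-out of cAMP via a modified cyclic nucleotide-gated channel and membrane potential dye (535/590 nm) in HEK293 cells expressing PDE4 endogenously. Compounds tested up to 22.9 uM final; 100 uM RO 20-1724 reference.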

[18] = qHTS Assay for Identification of Small Molecule Agonists for Hypoxia Response Element Signaling Pathway (AID 914; active means well fitted activation curve with a large enough effect in the signal ratio, with a control signal flat, not every such curve was filed as active; the % refers to the signal ratio; further: % of control where 0% means no effect); settings: ME-180 (cervical carcinoma) HRE-bla reporter, beta-lactamase ratio, CoCl2, 17 h; activation: stronger effect = higher value
Outline: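 Positive modulation of EC50 CoCl2-induced hypoxia response element signaling is measured in ME-180 cells with a beta-lactamase reporter. Compounds are titrated, incubation runs 17 hours, and %Activity derives from the blue/green ratio.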

Chain of 3',5'-cyclic-AMP phosphodiesterase 4B (Homo sapiens) (Q07343 whole entry, looked up): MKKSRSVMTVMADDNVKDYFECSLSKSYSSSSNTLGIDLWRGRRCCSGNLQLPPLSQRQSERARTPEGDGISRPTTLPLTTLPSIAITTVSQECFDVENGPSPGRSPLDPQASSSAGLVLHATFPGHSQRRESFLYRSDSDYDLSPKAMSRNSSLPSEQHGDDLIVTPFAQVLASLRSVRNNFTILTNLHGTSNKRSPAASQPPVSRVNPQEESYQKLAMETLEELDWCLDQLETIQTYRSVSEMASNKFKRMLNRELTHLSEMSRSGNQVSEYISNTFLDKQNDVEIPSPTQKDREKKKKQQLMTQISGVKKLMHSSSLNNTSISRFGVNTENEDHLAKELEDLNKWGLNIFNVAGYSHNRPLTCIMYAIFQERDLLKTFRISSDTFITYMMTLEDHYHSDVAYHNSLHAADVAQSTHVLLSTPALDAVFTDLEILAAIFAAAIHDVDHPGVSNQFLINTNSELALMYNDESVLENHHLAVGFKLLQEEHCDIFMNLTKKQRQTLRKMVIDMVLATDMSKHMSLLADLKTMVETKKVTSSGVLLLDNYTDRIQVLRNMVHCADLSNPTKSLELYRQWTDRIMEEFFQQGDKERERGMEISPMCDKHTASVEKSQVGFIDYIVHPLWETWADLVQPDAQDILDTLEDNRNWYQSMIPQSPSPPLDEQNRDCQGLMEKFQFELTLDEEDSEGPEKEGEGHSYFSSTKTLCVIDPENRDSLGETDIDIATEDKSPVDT
Chain of Dual specificity protein kinase CLK4 (Homo sapiens) (Q9HAZ1 whole entry, looked up): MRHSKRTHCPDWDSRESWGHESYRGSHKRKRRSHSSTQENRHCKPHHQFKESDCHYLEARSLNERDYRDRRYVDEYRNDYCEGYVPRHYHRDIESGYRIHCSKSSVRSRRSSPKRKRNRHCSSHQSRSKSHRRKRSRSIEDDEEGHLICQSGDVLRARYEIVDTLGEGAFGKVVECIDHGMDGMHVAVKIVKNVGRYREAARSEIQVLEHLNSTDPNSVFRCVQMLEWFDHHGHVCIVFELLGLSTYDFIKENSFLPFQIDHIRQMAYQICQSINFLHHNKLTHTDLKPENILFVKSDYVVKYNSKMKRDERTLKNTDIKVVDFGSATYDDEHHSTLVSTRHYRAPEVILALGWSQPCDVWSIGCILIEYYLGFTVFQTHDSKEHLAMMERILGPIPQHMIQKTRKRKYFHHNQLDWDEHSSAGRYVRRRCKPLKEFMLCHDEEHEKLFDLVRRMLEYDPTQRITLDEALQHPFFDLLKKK
Chain of Glucocorticoid receptor (Homo sapiens) (P04150 whole entry, looked up, the tested form may be a part): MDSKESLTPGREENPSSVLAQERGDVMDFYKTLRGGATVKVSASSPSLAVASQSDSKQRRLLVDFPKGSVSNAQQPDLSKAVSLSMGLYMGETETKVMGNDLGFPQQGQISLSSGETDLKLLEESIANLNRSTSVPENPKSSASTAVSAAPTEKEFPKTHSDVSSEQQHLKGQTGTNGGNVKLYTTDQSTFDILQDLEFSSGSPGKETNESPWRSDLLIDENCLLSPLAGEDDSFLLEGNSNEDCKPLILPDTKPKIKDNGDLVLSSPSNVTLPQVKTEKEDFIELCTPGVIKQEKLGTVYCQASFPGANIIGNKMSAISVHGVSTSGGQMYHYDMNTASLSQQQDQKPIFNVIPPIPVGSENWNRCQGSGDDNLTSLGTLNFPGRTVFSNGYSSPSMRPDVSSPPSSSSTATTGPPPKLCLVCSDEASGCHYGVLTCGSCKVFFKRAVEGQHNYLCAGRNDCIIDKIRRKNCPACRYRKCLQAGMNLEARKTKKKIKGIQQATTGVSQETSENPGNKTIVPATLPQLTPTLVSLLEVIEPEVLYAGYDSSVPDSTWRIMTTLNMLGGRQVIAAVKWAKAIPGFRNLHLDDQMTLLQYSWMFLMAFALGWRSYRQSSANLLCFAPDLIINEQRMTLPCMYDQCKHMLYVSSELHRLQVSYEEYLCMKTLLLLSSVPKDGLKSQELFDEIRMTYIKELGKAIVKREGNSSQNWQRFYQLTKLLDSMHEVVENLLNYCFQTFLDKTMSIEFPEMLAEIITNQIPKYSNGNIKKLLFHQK
Chain of Ubiquitin carboxyl-terminal hydrolase 1 (Homo sapiens) (O94782 whole entry, looked up): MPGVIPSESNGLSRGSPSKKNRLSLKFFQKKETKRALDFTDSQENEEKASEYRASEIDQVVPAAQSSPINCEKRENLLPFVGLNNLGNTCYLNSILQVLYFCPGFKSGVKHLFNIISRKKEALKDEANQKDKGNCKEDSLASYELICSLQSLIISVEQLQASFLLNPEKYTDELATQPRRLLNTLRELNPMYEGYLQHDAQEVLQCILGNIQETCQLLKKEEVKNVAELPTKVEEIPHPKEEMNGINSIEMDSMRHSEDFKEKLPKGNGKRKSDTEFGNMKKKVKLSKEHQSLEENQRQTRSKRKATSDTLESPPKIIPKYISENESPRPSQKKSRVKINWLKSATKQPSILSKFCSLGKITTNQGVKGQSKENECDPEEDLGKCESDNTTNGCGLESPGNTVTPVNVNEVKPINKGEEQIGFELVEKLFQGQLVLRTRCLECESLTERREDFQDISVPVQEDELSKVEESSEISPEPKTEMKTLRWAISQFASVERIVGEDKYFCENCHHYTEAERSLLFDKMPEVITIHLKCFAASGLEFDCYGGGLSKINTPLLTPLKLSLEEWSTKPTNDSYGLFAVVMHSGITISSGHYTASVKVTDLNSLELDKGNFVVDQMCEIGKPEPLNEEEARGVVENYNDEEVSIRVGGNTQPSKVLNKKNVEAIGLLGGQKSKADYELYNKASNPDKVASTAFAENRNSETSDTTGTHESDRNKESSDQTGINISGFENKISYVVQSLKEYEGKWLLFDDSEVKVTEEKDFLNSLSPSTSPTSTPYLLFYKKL
Chain of Lysosomal acid glucosylceramidase (Homo sapiens) (P04062 whole entry, looked up): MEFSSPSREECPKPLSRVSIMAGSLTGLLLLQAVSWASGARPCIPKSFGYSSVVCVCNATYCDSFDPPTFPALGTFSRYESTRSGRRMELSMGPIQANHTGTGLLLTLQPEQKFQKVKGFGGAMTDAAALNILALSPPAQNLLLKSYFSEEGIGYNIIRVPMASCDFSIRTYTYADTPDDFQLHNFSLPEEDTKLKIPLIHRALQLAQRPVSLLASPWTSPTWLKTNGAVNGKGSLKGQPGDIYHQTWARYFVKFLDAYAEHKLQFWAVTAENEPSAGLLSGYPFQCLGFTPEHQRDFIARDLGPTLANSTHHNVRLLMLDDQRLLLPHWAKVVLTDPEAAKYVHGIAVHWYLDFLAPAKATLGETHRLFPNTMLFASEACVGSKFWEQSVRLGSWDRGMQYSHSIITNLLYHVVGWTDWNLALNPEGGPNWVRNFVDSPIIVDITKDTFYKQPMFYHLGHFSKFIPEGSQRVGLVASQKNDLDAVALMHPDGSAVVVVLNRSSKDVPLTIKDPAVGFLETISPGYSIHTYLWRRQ
Chain of Cytochrome P450 3A4 (Homo sapiens) (P08684 whole entry, looked up): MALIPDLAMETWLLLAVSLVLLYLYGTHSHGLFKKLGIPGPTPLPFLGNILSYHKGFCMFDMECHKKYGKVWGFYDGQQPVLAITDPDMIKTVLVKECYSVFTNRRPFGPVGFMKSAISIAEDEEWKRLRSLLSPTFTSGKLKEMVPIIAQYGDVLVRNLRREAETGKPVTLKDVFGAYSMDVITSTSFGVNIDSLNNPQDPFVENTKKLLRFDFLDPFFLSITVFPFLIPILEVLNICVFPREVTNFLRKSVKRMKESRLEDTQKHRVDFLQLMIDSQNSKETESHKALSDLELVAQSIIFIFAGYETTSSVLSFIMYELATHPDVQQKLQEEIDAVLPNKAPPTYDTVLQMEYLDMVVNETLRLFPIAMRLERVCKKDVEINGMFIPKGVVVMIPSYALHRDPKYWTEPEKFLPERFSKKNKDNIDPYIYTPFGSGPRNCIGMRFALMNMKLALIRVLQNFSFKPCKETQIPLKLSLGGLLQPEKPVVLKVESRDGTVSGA
Chain of Cytochrome P450 1A2 (Homo sapiens) (P05177 whole entry, looked up): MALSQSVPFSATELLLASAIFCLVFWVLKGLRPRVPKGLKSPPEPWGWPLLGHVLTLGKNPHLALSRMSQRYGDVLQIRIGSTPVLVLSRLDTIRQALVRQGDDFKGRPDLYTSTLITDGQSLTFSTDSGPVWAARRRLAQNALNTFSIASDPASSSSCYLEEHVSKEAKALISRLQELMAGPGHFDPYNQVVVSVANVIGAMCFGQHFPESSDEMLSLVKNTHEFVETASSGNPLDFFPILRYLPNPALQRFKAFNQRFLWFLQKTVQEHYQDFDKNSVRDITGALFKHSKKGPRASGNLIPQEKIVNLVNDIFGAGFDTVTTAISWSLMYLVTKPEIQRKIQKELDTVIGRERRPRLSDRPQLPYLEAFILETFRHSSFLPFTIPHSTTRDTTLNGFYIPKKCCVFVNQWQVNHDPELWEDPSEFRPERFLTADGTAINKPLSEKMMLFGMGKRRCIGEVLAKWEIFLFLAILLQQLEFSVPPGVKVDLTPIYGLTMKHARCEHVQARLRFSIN
Chain of Cytochrome P450 2C19 (Homo sapiens) (P33261 whole entry, looked up): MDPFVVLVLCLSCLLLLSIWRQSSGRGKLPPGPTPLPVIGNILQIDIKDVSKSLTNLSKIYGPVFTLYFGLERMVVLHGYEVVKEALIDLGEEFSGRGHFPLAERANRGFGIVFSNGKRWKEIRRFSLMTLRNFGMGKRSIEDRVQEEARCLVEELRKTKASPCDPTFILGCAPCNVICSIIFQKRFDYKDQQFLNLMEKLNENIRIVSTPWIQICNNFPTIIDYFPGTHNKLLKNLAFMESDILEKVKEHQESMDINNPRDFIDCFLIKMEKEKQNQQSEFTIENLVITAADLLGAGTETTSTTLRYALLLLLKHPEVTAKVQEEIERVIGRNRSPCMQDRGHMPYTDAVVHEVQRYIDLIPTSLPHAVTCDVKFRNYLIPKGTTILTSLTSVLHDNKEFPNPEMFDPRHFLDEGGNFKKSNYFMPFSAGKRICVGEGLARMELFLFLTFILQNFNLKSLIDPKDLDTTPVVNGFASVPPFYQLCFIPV

SMILES | activity change, negative = inhibition [1] | Potency [2] | activity change, negative = inhibition [3] | activity, negative = inhibition [4] | Potency [5] | Potency [6] | Potency [7] | Potency [8] | Potency [9] | Potency [10] | outcome [11] | Potency [12] | Potency [13] | Potency [14] | Potency [15] | Potency [16] | Potency [17] | activation [18]
Clc1ccccc1-c1nccc(NCc2ccccc2)n1 | 12.5% | 3.16 µM (active) | 10.7% | -6.25% | > 46 µM | > 46 µM | inactive | inactive | inactive | 28.2 µM (active) | inactive | – | – | – | – | – | – | –
c1ccc2c(N3CCOCC3)nc(-c3ccoc3)nc2c1 | -5.2% | 1.26 µM (active) | 12.4% | -2.69% | > 46 µM | > 46 µM | inactive | inactive | 14.1 µM (active) | inactive | inactive | > 11.4 µM | 6.31 µM (active) | inactive | – | – | – | –
COc1ccccc1CCn1c(=O)c(-c2cccs2)nc2cncnc21 | -29.2% | 2 µM (active) | -5.89% | -0.377% | > 9.22 µM | > 46 µM | inactive | inactive | inactive | inactive | inactive | > 11.4 µM | 3.16 µM (active) | inactive | 2.51 µM (active) | 2 µM (active) | – | –
Cc1noc(C)c1-c1nc(NCc2cccs2)c2ccccc2n1 | 3.98% | 0.2 µM (active) | – | -8.06% | > 46 µM | > 46 µM | inactive | inactive | inactive | 10 µM (active) | inactive | > 2.29 µM | 6.31 µM (active) | inactive | – | – | – | –
COc1ccc(-n2c(=O)c(-c3cc(F)cc(F)c3)nc3cncnc32)cc1 | -5% | 12.6 µM (active) | -16% | 6.92% | > 9.22 µM | > 46 µM | inactive | inactive | inactive | inactive | inactive | > 11.4 µM | – | inactive | – | – | inactive | –
COCCn1c(=O)c(-c2ccc(OC)cc2)nc2cnc(OCc3ccccc3)nc21 | -11.8% | – | – | 7.46% | > 9.22 µM | > 46 µM | inactive | inactive | inactive | inactive | inactive | > 11.4 µM | – | inactive | – | – | – | –
CN(C)C(=O)c1ccc(-c2nccc(NCc3cccs3)n2)cc1 | -0.866% | 15.8 µM (active) | 3.58% | -7.66% | – | > 46 µM | inactive | inactive | inactive | inactive | inactive | > 11.4 µM | – | inactive | – | – | inactive | –
Cc1nc2cnc(Nc3ccccc3)nc2n(CCc2ccccc2)c1=O | -7.04% | 2.51 µM (active) | -9.65% | -6.93% | > 9.22 µM | > 46 µM | inactive | inactive | – | inactive | inactive | > 11.4 µM | – | inactive | – | – | inactive | –
Cc1cnc(CNc2nc(-c3ccoc3)nc3ccccc23)cn1 | -13.5% | 2 µM (active) | – | 9.84% | > 46 µM | > 46 µM | inactive | inactive | – | inactive | inactive | > 11.4 µM | – | inactive | – | – | inactive | -5.75%
Cc1nc2cncnc2n(Cc2ccccc2Cl)c1=O | -18% | – | -1.6% | -18.9% | > 9.22 µM | > 46 µM | inactive | inactive | inactive | inactive | inactive | > 11.4 µM | – | – | – | – | – | –
Cc1noc(C)c1-c1nc(NCc2ccccc2)c2ccccc2n1 | -3.06% | – | – | -4.57% | > 46 µM | > 46 µM | inactive | inactive | inactive | 6.31 µM (active) | inactive | > 11.4 µM | – | – | – | – | – | –
COc1cccc(Nc2ncc3nc(-c4cccs4)c(=O)n(CCC#N)c3n2)c1 | -26.3% | 2.51 µM (active) | – | – | > 9.22 µM | > 46 µM | inactive | inactive | inactive | inactive | inactive | > 11.4 µM | 6.31 µM (active) | inactive | – | – | inactive | –
COc1ccc2[nH]cc(CCNc3ccnc(-c4ccoc4)n3)c2c1 | -23% | 0.501 µM (active) | -2.92% | -23.2% | > 46 µM | > 46 µM | inactive | 14.1 µM (active) | – | inactive | inactive | > 11.4 µM | 3.16 µM (active) | inactive | – | 0.501 µM (active) | inactive | –
